Shown are actives, neighbours in structure and some others; about 10% of the full set was active somewhere.
RORg inh = qHTS for inhibitors of ROR gamma transcriptional activity | Drosophila S2 Gal4-RORgamma UAS-luciferase reporter, 20 h | Nuclear receptor ROR-gamma (Mus musculus), P51450 | 310,000 compounds, 5.4% hits | Potency, µM (highest dose often 53.6 µM), actives largely listed as inhibitors; further: nearly all actives have a fitted effect of over 60% in size
Target sequence (P51450 whole entry, looked up, the tested form may be a part): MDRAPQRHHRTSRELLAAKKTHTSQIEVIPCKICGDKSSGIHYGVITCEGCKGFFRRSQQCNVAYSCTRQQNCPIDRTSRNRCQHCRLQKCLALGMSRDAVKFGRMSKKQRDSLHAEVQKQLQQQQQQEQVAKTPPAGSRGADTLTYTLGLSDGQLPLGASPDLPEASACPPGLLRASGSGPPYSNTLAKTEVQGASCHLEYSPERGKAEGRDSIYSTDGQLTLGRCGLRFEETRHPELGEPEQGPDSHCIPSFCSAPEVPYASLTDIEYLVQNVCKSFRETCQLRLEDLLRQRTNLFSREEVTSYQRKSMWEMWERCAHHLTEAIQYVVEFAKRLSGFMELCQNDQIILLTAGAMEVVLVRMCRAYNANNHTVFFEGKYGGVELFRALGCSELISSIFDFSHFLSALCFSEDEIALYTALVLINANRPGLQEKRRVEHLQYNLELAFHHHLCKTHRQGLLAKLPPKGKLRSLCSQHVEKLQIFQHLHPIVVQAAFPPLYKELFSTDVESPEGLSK
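A Gal4/UAS one-hybrid system in insect cells: metallothionein-promoter Gal4–ROR gamma fusion plus Photinus luciferase reporter. Copper sulfate 700 uM final, 20 hr ambient incubation, luminescent detection after 10 min with reagent.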
ELG1 DNA repair = qHTS screen for small molecules that inhibit ELG1-dependent DNA repair in human embryonic kidney (HEK293T) cells expressing luciferase-tagged ELG1; HEK293T ELG1-luciferase reporter, luminescence, 16 h; DNA damage induced by 5-fluorouridine; Potency, µM (series often up to 46.1 µM), usual class: inhibitors; 330,000 compounds, 2.3% hits; AID 504467, 2011; further: nearly all actives have a fitted effect of over 55% in size
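In this reporter screen, reduction of luminescence relative to DMSO vehicle indicated activity. Compounds and 5-fluorouridine were added together to 2,000 cells per well, incubated for 16 hr at 37 °C, then developed with ONE-Glo.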
Gal4-VP16 FLuc = VP16 counterscreen qHTS for inhibitors of ROR gamma transcriptional activity; Potency, µM (highest dose often 53.6 µM), actives largely listed as inhibitors; 310,000 compounds, 3.5% hits; Drosophila S2 Gal4-VP16 UAS-luciferase, luminescence, 20 h;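 further: Gal4-VP16 expression switched on by copper sulfate through the metallothionein promoter; nearly all actives have a fitted effect of over 50% in size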
SW480 rerep = A quantitative high throughput screen for small molecules that induce DNA re-replication in SW480 colon adenocarcinoma cells; SW480 DNA re-replication, Hoechst DNA content imaging, 48 h; Potency, µM (series often up to 46.1 µM), actives largely listed as activators; 340,000 compounds, 1.8% hits; further: nearly all actives have a fitted effect of over 55% in size
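Treated cells incubate 48 hr (37 C, 5% CO2), are stained 40 min with Hoechst, and nuclear fluorescence is enumerated; a rise in nuclei with high DNA signal marks re-replication.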
MCF10A rereplic = A quantitative high throughput screen for small molecules that induce DNA re-replication in MCF 10a normal breast cells. MCF 10A DNA re-replication, Hoechst nuclear intensity, 48 h. Potency, µM (series often up to 46.1 µM), actives largely listed as activators. 350,000 compounds, 2.9% hits. AID 624296, 2012; further: nearly all actives have a fitted effect of over 50% in size
Large screens that a line does not name were inactive. The call rests on the fitted dose curve; in most records, active means well fitted curve in the direction sought with a large enough effect; inconclusive means small, poorly fitted or top-dose-only effect, or another doubt; inactive means no such curve, though single readings can be large; an effect the other way counts as inactive or inconclusive.

CSc1ccc(CCNC(=O)c2nn(C)c3c2CS(=O)(=O)c2ccccc2-3)cc1	ELG1 DNA repair 26µM
Oc1ccc(Cl)cc1Nc1nc(NCC2CCCO2)c2ccccc2n1 (stereo unspecified)	SW480 rerep inconclusive, MCF10A rereplic 23µM (no result: RORg inh, ELG1 DNA repair, Gal4-VP16 FLuc)
COc1cccc(CCc2nnc(N)s2)c1	none
NC(=O)N/N=C/c1c(Sc2nnnn2-c2ccccc2)nc2ccccn2c1=O	RORg inh inconclusive, ELG1 DNA repair inconclusive, Gal4-VP16 FLuc inconclusive, SW480 rerep 7.3µM, MCF10A rereplic 15µM
COc1cccc(-c2nn(C)c3sc(C(=O)N4CCOCC4)cc23)c1	RORg inh inconclusive, ELG1 DNA repair 18µM
CCOC(=O)N(C)S(=O)(=O)c1ccccc1[N+](=O)[O-]	none
COc1ccc(N2CCN(C(=O)CSc3nc4nc(C)cc(C)n4n3)CC2)cc1	none (no result: RORg inh, Gal4-VP16 FLuc)
Cc1scc(-c2n[nH]c(=S)n2Cc2ccccc2)c1C	RORg inh 2.24µM, Gal4-VP16 FLuc 11.2µM
Cc1ccc(C)c(S(=O)(=O)/N=C2\C=C(NS(=O)(=O)c3ccccc3)C(=O)c3ccccc32)c1	ELG1 DNA repair 23µM, SW480 rerep inconclusive, MCF10A rereplic inconclusive
N#C/C(=C\c1c[nH]c2ccccc12)C(=O)NCC1CCCO1 (stereo unspecified)	ELG1 DNA repair inconclusive
O=C(NC(=S)Nc1ccc(NC(=O)c2ccccc2)cc1)c1ccc(F)cc1	MCF10A rereplic inconclusive
COc1ccc(/C=C/C(=O)c2ccc(O)cc2)cc1CN1CCOCC1	SW480 rerep inconclusive, MCF10A rereplic inconclusive
CC(C)c1ccc(-c2c(C#N)c(N)nc(SCC(=O)N3CCCCC3)c2C#N)cc1	ELG1 DNA repair inconclusive, SW480 rerep inconclusive, MCF10A rereplic 7.31µM
O=C(c1ccc(CS(=O)Cc2ccccc2Cl)o1)N1CCN(c2ccccn2)CC1 (stereo unspecified)	ELG1 DNA repair 21µM
Cc1cc(OCC(=O)N[C@@H](Cc2ccccc2)c2nc3ccccc3[nH]2)ccc1Cl	RORg inh 20µM, ELG1 DNA repair inconclusive, Gal4-VP16 FLuc inconclusive, MCF10A rereplic inconclusive
COc1ccc(NC(=O)Cn2ncc(Cl)c(Cl)c2=O)cc1S(=O)(=O)N1CCOCC1	RORg inh inconclusive, ELG1 DNA repair inconclusive, Gal4-VP16 FLuc inconclusive, SW480 rerep 4.6µM, MCF10A rereplic 4.1µM
Cn1c(=N)n(CC(=O)c2ccccc2)c2ccccc21	RORg inh 8.9µM, ELG1 DNA repair inconclusive, Gal4-VP16 FLuc 11µM
CCN(C(=O)CN1C(=S)NC(C)(C)CC1C)c1ccc(C)c(C)c1 (stereo unspecified)	RORg inh 7.1µM, Gal4-VP16 FLuc inconclusive
CCCCCCCCCCCCCCCCCCCCCCCCCCCCCC	none (no result: ELG1 DNA repair, SW480 rerep, MCF10A rereplic)
O=C(Cn1nnc(-c2ccccc2NC(=O)c2ccco2)n1)Nc1ccccc1	SW480 rerep inconclusive, MCF10A rereplic inconclusive
Cc1cc(=O)c2cc3nc(-c4cccnc4)oc3c(Br)c2o1	ELG1 DNA repair inconclusive (no result: SW480 rerep, MCF10A rereplic)
COc1ccc(C(=O)CC(=O)C(=O)Nc2ccc(C)c(Cl)c2)cc1	RORg inh inconclusive, ELG1 DNA repair inconclusive, Gal4-VP16 FLuc inconclusive
COc1ccc2cc(C(=O)N/N=C/c3sc4ccccc4c3O)ccc2c1	RORg inh 3.5µM, Gal4-VP16 FLuc inconclusive, SW480 rerep inconclusive, MCF10A rereplic inconclusive
Cc1[nH]n(C(N)=S)c(=O)c1N=Nc1ccc(Br)cc1	RORg inh 0.35µM, ELG1 DNA repair inconclusive, Gal4-VP16 FLuc 2µM
Cc1ccc(-c2nc3c(c(=O)c4ccccc4n3C)c(=O)n2-c2ccccc2)cc1	none
COc1ccc(/C=N/NC(=O)CCSc2nc3ccccc3s2)cc1	ELG1 DNA repair inconclusive, SW480 rerep 10µM, MCF10A rereplic inconclusive
c1csc(-c2nn3cnnc3c3ccccc23)c1	none
COCCN(C(=O)CSc1nnc(-c2cccc(OC)c2)n1C)c1c(N)n(Cc2ccccc2)c(=O)[nH]c1=O	none (no result: SW480 rerep, MCF10A rereplic)
COC(=O)C1=C(CS(=O)(=O)c2ccc(OC)c(OC)c2)NC(=O)NC1c1ccc(O)c(OC)c1 (stereo unspecified)	none
CCOC(=O)c1sc(N/N=C/c2cc(Br)c(O)c(OC)c2)nc1C	RORg inh inconclusive, ELG1 DNA repair inconclusive, Gal4-VP16 FLuc inconclusive, MCF10A rereplic inconclusive
O=C1Nc2ccccc2OCc2c1cccc2[N+](=O)[O-]	none
COc1ccc(-n2c(Cc3cccn3C)nnc2SCC(=O)Nc2ccc(C)cc2)cc1	none
COc1cc(C(=O)NC(=S)N2CCCCCC2)cc(OC)c1OC	RORg inh 0.891µM, Gal4-VP16 FLuc 2.82µM
CC1CC(C)(C)NC(=S)N1CCCC(=O)Nc1ccc(Cl)cc1 (stereo unspecified)	RORg inh 4µM, ELG1 DNA repair inconclusive, Gal4-VP16 FLuc inconclusive
S=c1[nH]nc(-c2ccc3ccccc3n2)n1Cc1ccccc1	RORg inh 2.24µM, ELG1 DNA repair inconclusive, Gal4-VP16 FLuc 5.62µM
COc1ccc(-c2coc3ccc(OC4OC(COC(C)=O)C(OC(C)=O)C(OC(C)=O)C4OC(C)=O)cc3c2=O)cc1 (stereo unspecified)	none (no result: ELG1 DNA repair, SW480 rerep, MCF10A rereplic)
O=C(CNC(=O)c1ccc(Br)o1)Nc1ccc(F)c(S(=O)(=O)N2CCOCC2)c1	none (no result: RORg inh, Gal4-VP16 FLuc)
Cc1ccn2c(NCc3ccccc3)c(-c3cccs3)nc2c1	RORg inh 14µM, ELG1 DNA repair inconclusive, Gal4-VP16 FLuc inconclusive, MCF10A rereplic inconclusive
CN1CC(=O)N(CC(=O)Nc2cccc3ccccc23)C1=O	none (no result: RORg inh, Gal4-VP16 FLuc)
Cc1nnc(SCc2ccc(Cl)c(Cl)c2)s1	ELG1 DNA repair inconclusive
CCOC(=O)[C@@H]1[C@H]2COc3ccc(Br)cc3[C@H]2N2C(=O)N(c3ccc(C)cc3)C(=O)[C@]12C	none
O=[N+]([O-])c1ccc(/C=N/NC(=S)Nc2ccc(Cl)cc2Cl)s1	RORg inh inconclusive, ELG1 DNA repair 8.2µM, Gal4-VP16 FLuc inconclusive, SW480 rerep 21µM, MCF10A rereplic inconclusive
Cc1csc2sc(-c3ccnc(SCC(=O)NCc4ccccc4)n3)c(C)c12	SW480 rerep 18.4µM, MCF10A rereplic inconclusive
CCCc1cc(C(=O)N2CCCC(C(=O)c3ccc(Cl)cc3)C2)n(C)n1 (stereo unspecified)	none
CC(C)OC(=O)CC1C(=O)NCCN1C(=S)NC(=O)c1cccs1 (stereo unspecified)	RORg inh 2.51µM, Gal4-VP16 FLuc 11.2µM
COc1ccc(-c2cc3nc4n(c(=O)c3s2)CCC4)cc1	RORg inh inconclusive, ELG1 DNA repair inconclusive, Gal4-VP16 FLuc 1.58µM
O=C(COC(=O)COc1ccc(Cl)cc1)NC1CC1	none (no result: RORg inh, Gal4-VP16 FLuc)
C=CCn1cc(C(=O)NCCCOCC)c(=O)c2cc(S(=O)(=O)N(CC)CC)ccc21	ELG1 DNA repair 18µM
COc1ccc(NCC(=O)Nc2ccc(Cl)cc2C)c(OC)c1	SW480 rerep 16.4µM
C[C@H](NC(=O)c1nc[nH]c1C(=O)N1CCN(C(=O)OC(C)(C)C)CC1)c1ccccc1	none (no result: RORg inh, Gal4-VP16 FLuc)
